hNpr1 antagonist: antagonists of human natriuretic peptide receptor Npr1; P16066; HEK293 hNpr1 GloSensor cGMP, ANP-stimulated luminescence; Potency, µM (top dose mostly 46.3 µM), hits mostly inhibitors; 76,000 compounds, 1.6% hits; AID 1347048; calls by dose curve; further: nearly all actives have a fitted effect of over 60% in size
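HEK293 cells stably expressing human Npr1 and cGMP GloSensor pGS-40F, loaded 2 h with 2% GloSensor reagent, given compound 30 min at room temperature. Luminescence read before and 20 min after 0.1 nM hNppA.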
HEK293 tox: HEK 293 cell cytotoxicity; HEK 293 viability, ATP luminescence (CellTiter-Glo), 48-72 h; Potency, µM (top dose mostly 115 µM), hits mostly inhibitors; 94,000 compounds, 6.6% hits; further: nearly all actives have a fitted effect of over 60% in size
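Read-out: CellTiter-Glo ATP luminescence. Cells: HEK 293, 250 cells/well. Exposure: 48 or 72 hr, 37 degree Celsius.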
NIH3T3 tox: NIH 3T3 cell cytotoxicity | NIH 3T3 viability, CellTiter-Glo ATP luminescence, 48-72 h | Potency, µM (highest dose often 96.7 µM), hits mostly inhibitors | 94,000 compounds, 4.3% hits; further: nearly all actives have a fitted effect of over 55% in size
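ATP-dependent luminescence (CellTiter-Glo) served as the viability signal for NIH 3T3 cells treated with compound for 48 or 72 hr at 37 °C.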
FLuc inh: blocks purified firefly luciferase enzyme activity; P08659; purified P. pyralis luciferase, luminescence, biochemical; Potency, µM (titrated, usually from 115 µM), actives largely listed as inhibitors; 76,000 compounds, 2.5% hits; AID 1347043; further: nearly all actives have a fitted effect of over 65% in size
Target sequence (P08659 whole entry, looked up): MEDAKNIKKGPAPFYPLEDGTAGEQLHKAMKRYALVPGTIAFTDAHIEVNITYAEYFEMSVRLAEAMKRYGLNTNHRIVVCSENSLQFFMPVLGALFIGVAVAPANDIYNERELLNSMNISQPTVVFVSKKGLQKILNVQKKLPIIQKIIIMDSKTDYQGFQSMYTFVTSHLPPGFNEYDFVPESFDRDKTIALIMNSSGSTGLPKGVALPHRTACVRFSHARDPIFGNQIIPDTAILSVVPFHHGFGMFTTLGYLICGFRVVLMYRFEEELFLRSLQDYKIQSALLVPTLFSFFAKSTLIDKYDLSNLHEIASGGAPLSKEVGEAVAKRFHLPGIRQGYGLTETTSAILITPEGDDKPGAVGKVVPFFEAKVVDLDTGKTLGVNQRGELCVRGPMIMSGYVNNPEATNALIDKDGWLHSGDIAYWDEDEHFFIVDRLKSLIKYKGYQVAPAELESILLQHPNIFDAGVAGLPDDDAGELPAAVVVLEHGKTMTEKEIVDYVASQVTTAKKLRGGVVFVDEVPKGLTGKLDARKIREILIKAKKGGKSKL
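Purified P. pyralis luciferase (10nM final) in 50mM Tris acetate pH 7.5, 10mM Mg acetate, 0.01% Tween-20, 0.05% BSA with 10uM D-luciferin and 10uM ATP. Compounds titrated qHTS. Luminescence imaged on CCD.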
Numbers stand for hits; n = inactive; u = inconclusive; x = no result given; ! = a repeat was not active. Compounds with a hit are over-represented: about 11% of the library has one in this group of screens. Unless noted, the call rests on the fitted dose curve; in most records, active means well fitted curve in the direction sought with a large enough effect; inconclusive means small, poorly fitted or top-dose-only effect, or another doubt; inactive means no such curve, though single readings can be large; an effect the other way counts as inactive or inconclusive.

SMILES	hNpr1 antagonist	HEK293 tox	NIH3T3 tox	FLuc inh
COc1ccccc1N1CCN(C(=O)Cn2c(C)cc3nc4n(c(=O)c32)CCCCC4)CC1	n	u	28.2µM	n
Cc1noc2c(-c3cccc(O)c3)cc(-c3cccs3)nc12	n	70.8µM	39.8µM	n
Cc1nccn1CCCC(=O)N[C@@H]1CCOC[C@H]1OCC(=O)O	n	n	n	n
Cc1ccc2oc([C@H]3CCN(Cc4ccc(C(=O)O)cc4)C3)nc2c1	n	n	u	71µM
Cc1noc(C)c1[S+](=O)([O-])N1CCC(C(=O)N2CCCC(c3nc4ncccc4[nH]3)C2)CC1 (stereo not given)	x	n	n	x
O=C(CC1CCCN(c2cnn(CC3CC3)c(=O)c2)C1)NCCc1c[nH]c2ccccc12 (stereo not given)	n	79µM	u	n
Cc1ccc(Nc2ccnc(N3CCC(C(=O)N4CCC(Cc5ccccc5)CC4)CC3)n2)cc1	x	35µM	u	x
COc1ccc(-c2ccccc2C(=O)NCC(F)F)nn1	x	n	n	x
Cc1cccc(C(=O)Nc2c(N3CCCCC3)c(-c3cccc(F)c3)nn2C)c1	x	40µM	45µM	x
Cc1cccc(NC(=O)Cn2cccc2-c2nc(-c3ccc(F)cc3)no2)c1	n	n	u	n
O[C@@H]1C[C@@H](c2nc(-c3ccccc3)no2)N(Cc2cc3ccccc3o2)C1	n	u	u	40µM
CNC(=O)CCn1ncc2cc(OC3CCc4cccc(-c5ccncc5)c43)ccc21 (stereo not given)	n	100µM	u	n
Cc1ccc(NC(=O)Cn2c(-c3ccc(F)cc3)nc(C)c(CCO)c2=O)c(Cl)c1	n	u	n	n
Cc1nn(-c2ccccc2)c2c1C(C(C)C)N(C1CCN(C(=O)c3ccc(C(F)(F)F)cc3)C1)C2=O (stereo not given)	x	u	16µM	x
O=C(Cc1ccccn1)N1CCCC(C(=O)N2CCC(N3Cc4cccn4C3=O)CC2)C1 (stereo not given)	x	n	n	x
CCCCCNC(=O)c1ccccc1-c1ccc(OC)nn1	x	n	n	x
O=C(CN1Cc2nc(Nc3ccc(C(F)(F)F)cc3)ccc2OCC1=O)N1CCCC1	n	79µM	50µM	n
COc1ccc(-c2nc(C)nc3c2CN(C(C)=O)CC3)cc1	n	n	n	n
Cc1cc(C)cc(-c2ccc(CN3C4CCC3CN(C(=O)c3ccncc3)C4)cc2)c1	x	45µM	u	x
Cc1nnc2ccc(N3CCN(C(=O)C4CCCC4)CC3)nn12	x	n	u	x
CCOC(=O)C1=CN(CC(=O)Nc2ccc(C)cc2)S(=O)(=O)N=C1C	n	u	n	n
O=C(NCC1CN(Cc2cccnc2)CC12CN(c1ccccc1)C2)Nc1ccccc1 (stereo not given)	n	u	n	n
O=C(Cn1cccn1)N1CCOC(Cc2cccc(C(F)(F)F)c2)C1 (stereo not given)	n	n	n	n
Cc1ccc(-c2nc(C(=O)N3CCN(c4ccccc4F)CC3)no2)cc1	n	u	u	u
CCN(CC)C(=O)C[C@@H]1CCNC[C@@H]1Cc1cc(-c2ccc(C(C)(C)C)cc2)on1	n	40µM	40µM	n
SMILES	hNpr1 antagonist	HEK293 tox	NIH3T3 tox	FLuc inh
CC(C)NC(=O)[C@@H]1CCCN1c1nccc(Nc2ccccc2Cl)n1	x	u	n	x
Cc1ccc(C)c(-n2nc(-c3c(C)nc4scc(CC(=O)NCc5ccco5)n4c3=O)cc2C)c1	n	35µM	u	n
COC1C(=O)N(c2cccc(F)c2)C12CCN(C(=O)CC1CCN(C(C)=O)CC1)CC2 (stereo not given)	n	n	n	n
Cc1ccccc1C(=O)N1CCC(C(=O)N2CCCC(c3nc4ccncc4[nH]3)C2)CC1 (stereo not given)	x	n	n	x
Cc1cnc(C(=O)N2CCC(N3CC(OCC4CC4)C34CCOCC4)CC2)cn1 (stereo not given)	x	n	n	x
CC1(C)[C@H](Cc2cc(CC3CCCCC3)on2)C[C@@H]1NC(=O)c1ccccc1	u	32µM	56µM	n
O=C(NCCCc1ccccc1)c1n[nH]c2c1CN(C(=O)c1ccc3c(c1)OCO3)CC2	x	u	35.5µM	x
Cc1cc(C)cc(-c2ccc(CN3CCCC(N[S+](=O)([O-])c4cccc(C(F)(F)F)c4)C3)cc2)c1 (stereo not given)	x	u	32µM	x
O=C(NC1CCN(c2ccc3nnc(-c4ccccc4)n3n2)C1)c1ccccc1 (stereo not given)	x	n	n	x
COc1cccc(CNC(=O)C2CCc3nnc(-c4cccc(C(F)(F)F)c4)n32)c1 (stereo not given)	x	u	n	x
O=C(Nc1ccc(-c2nnc3n2CCCC3)cc1)c1cccc(F)c1	n	n	n	n
COc1ccc(C(=O)N2CCc3ccc(C(=O)Nc4ccc(OC)cc4C)cc32)cc1	n	u	n	n
CCC1Oc2ccc(NS(=O)(=O)c3ccc(C)c(F)c3)cc2CN(Cc2ccc(OC)cc2)C1=O (stereo not given)	n	u	25µM	n
CC#CCn1cc2c3c(cccc31)[C@H](CC(C)C)N[C@H](C(=O)NCCN(C)C)C2	n	28.2µM	39.8µM	n
Cc1nn(-c2ccccc2)c2c1C(C(C)C)N(C1CCN(C(=O)N(C)C)CC1)C2=O (stereo not given)	x	45µM	u	x
N#Cc1cccc(C(=O)N2CCC(n3cc(-c4nc(-c5ccccc5)no4)nn3)CC2)c1	n	u	n	n
CCCCc1cc(C[C@@H]2C[C@H](NC(=O)C3CC3)C2(C)C)no1	n	u	n	u
COc1cccc(-c2nc3cnccn3c2NCCC(=O)N2CCc3ccccc32)c1	n	u	n	n
C[S+](=O)([O-])NC1=N[C@@]23CO[C@H](c4ccccc4)C[C@@H]2CC(=O)[C@H]3S1	x	n	u	x
O=C(CC1=C2CCCCC2N(Cc2ccccc2)C1=O)N1CCc2ccccc2C1 (stereo not given)	n	50.1µM	u	n
O=C(N1CCC(c2n[nH]c(=O)n2Cc2ccc(F)cc2)CC1)C1(c2ccccc2)CC1	n	u	u	n
Cc1oc2c(c1C(=O)N(C)CC(=O)N1CCOCC1)CN(Cc1ccc(F)cc1)CC2	n	n	n	u
COc1cccc(C(=O)N2CC(=O)N(Cc3ccccc3)CC(O)C2)c1 (stereo not given)	x	n	u	x
O=C(Cc1c[nH]c2ncc(-c3ccccc3)cc12)Nc1ccc(Cl)cc1	u	u	u	n
NC(=O)Cc1c[nH]c2ncc(-c3cccc(C(F)(F)F)c3)cc12	n	u	31.6µM	n
SMILES	hNpr1 antagonist	HEK293 tox	NIH3T3 tox	FLuc inh
COc1ccc(-c2cc(N3CCCC(NC(=O)c4ccc(Br)o4)C3)n[nH]2)cc1 (stereo not given)	n	u	u	32µM
O=C(CCc1ccccc1)N1CC(Oc2ccccc2-c2nc(-c3ccccc3)no2)C1	x	39.8µM	35.5µM	x
CCS(=O)(=O)N1CCc2nc(-c3ccccc3)[nH]c2C1	x	n	n	x
CC(C)c1nc(-c2ccc(OC3CCN(C(=O)C4(c5ccccc5)CC4)C3)cc2)no1 (stereo not given)	u	44.7µM	u	n
COc1ccccc1Oc1ncccc1CNC(=O)c1cccnc1C	n	n	n	n
O=C(NCc1ccc(C(F)(F)F)cc1)C1CCCN1C(=O)c1cccc(-c2ccccn2)c1 (stereo not given)	x	u	n	x
COc1ccc(-c2ccccc2C(=O)N2CCC(NC(=O)c3ccccc3OC)CC2)nn1	x	n	n	x
COCCn1cc2c3c(cccc31)CN(C(=O)c1cccc(C(F)(F)F)c1)CC2	n	u	32µM	n
O=C(Cc1c[nH]c2ncc(-c3cccnc3)cc12)NCc1ccccc1	u	89.1µM	35.5µM	n
